ALDH1A1 block: blocks purified human ALDH1A1 activity. Potency, µM (doses to about 75.3 µM), usual class: inhibitors. Purified ALDH1A1, NADH fluorescence, propionaldehyde substrate. P00352. AID 1030. actives 7.3% (n = 220,000)
Target sequence (P00352 whole entry, looked up): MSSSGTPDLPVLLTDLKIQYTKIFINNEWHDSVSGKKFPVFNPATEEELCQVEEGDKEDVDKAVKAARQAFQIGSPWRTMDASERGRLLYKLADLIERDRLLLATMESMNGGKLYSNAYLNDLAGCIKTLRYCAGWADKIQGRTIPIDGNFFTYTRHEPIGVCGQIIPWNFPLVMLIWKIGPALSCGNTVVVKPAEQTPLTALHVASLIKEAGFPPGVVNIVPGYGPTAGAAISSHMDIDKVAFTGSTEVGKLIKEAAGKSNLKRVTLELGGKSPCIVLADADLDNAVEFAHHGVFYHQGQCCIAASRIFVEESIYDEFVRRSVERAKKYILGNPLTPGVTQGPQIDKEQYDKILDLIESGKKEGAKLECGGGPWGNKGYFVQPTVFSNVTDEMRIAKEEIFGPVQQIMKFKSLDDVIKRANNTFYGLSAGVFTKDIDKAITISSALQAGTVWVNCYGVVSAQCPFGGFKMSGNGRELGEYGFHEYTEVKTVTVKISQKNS
PNC inhibitor: blocks assembly of the perinucleolar compartment. actives 3.1% (n = 140,000). activity change (PNC), negative = inhibition, % at 10 µM. AID 2417. PC3M PTB-GFP, PNC prevalence imaging, 16 h; active compounds read low;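 active = readout at or below -70, meaning at least 70% loss of cells showing the perinucleolar compartment, a nuclear body marking cancer cells; inconclusive = readout between -30 and a set limit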
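PC3M cells stably expressing PTB-GFP, 750–1000 cells/well, treated 16 h at 37 °C with compound (23 nl of library stock), in duplicate. After paraformaldehyde fixation and Hoechst stain, imaged at 20x; PNC prevalence scored by image analysis.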
KDM4E inh: inhibitors of human JMJD2E histone demethylase. B2RXH2. JMJD2E catalytic domain, FDH-coupled NADH fluorescence (FDH is formaldehyde dehydrogenase). Potency, µM (titrated, usually from 57.1 µM), hits mostly inhibitors. actives 1.6% (n = 230,000); also: nearly all actives have a fitted effect of over 50% in size
HPGD inh: inhibitors of human 15-hydroxyprostaglandin dehydrogenase (HPGD); AID 894; actives 4.3% (n = 150,000); Potency, µM, usual class: inhibitors; purified HPGD, NADH fluorescence kinetic, PGE2 substrate; P15428
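NADH formation kinetics: reaction with 30 uM PGE2 and 1 mM NAD+ (final), 20 nM enzyme, Tris-HCl pH 8 with Tween 20, after 15 min compound preincubation at room temperature. Fluorescence change, last versus first of five reads.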
Hits are given with their value; i = inactive; ? = inconclusive; nt = not tested or not shown; [ ] = remark or other dose. Sampled rows, rich in hits. Any-hit rate of the full collection: about 11%. Unless noted, calls follow the shape of the dose curve; as a rule, active = well fitted inhibition curve with a large enough effect (not every such curve was filed as active); inconclusive = small, poorly fitted or top-dose-only effect, or another doubt; inactive = no such curve, though single readings can be large or run the other way.

SMILES | ALDH1A1 block | PNC inhibitor | KDM4E inh | HPGD inh
O=C(CSc1nnnn1-c1ccccc1)N1CCc2ccccc21 | i | ? | i | i
O=C(NCC1COc2ccccc2O1)C1CCCN(S(=O)(=O)c2cnc[nH]2)C1 (centres undefined) | i | -93 | i | i
CC1CC(C)CN(c2cc(N(C)CCO)c([N+](=O)[O-])c3nonc23)C1 (centres undefined) | 11µM | nt | i | nt
CN(c1ccccc1)S(=O)(=O)c1cccc(NC(=O)CSc2ncc(C(F)(F)F)cc2Cl)c1 | i | ? | i | i
COc1ccccc1-c1nnc2sc(-c3ccc(N(C)C)cc3)nn12 | ? | i | ? | nt
O=C1N=C(N2CCOCC2)S/C1=C/c1cc2c(cc1[N+](=O)[O-])OCO2 | ? | nt | i | nt
CC(C)CC1NC(=O)N(CC(=O)Nc2ccccc2-c2ccccc2)C1=O (centres undefined) | ? | nt | i | nt
CSc1ccccc1-n1nnnc1SCC(=O)NCc1cccs1 | 16µM | ? | i | i
CN(CC(=O)Nc1cccc(F)c1)CC(=O)Nc1cccc(S(N)(=O)=O)c1 | nt | nt | i | nt
CCc1ccc(/C=C/C(=O)c2cc(Br)ccc(=O)c2O)cc1 | ? | i | ? | 16µM
Cc1ccc(Cl)c(NC(=O)CN2CCNC(=O)C2)c1Cl | i | nt | i | nt
O=C(Nc1ncn[nH]1)c1cccc(S(=O)(=O)N2CCOCC2)c1 | ? | nt | i | nt
CN(NC(=O)c1ccccc1F)c1ncccc1[N+](=O)[O-] | nt | nt | i | nt
COc1ccc(CN2CCC(CO)(Cc3cccc(C(F)(F)F)c3)CC2)cc1Cn1cccn1 | i | nt | i | nt
COc1cc(/C=C2\SC(=O)N(c3cccc(Cl)c3)C2=O)cc([N+](=O)[O-])c1O | 0.89µM | nt | i | nt
Cc1c(C(=O)OCC[N+]2(C)CCCCC2)oc2ccccc12 | i | nt | 25µM | nt
CC(C)CN(CC(C)C)CC(O)COc1ccc([N+](=O)[O-])cc1 (centres undefined) | i | i | i | i
CCCCC/C=C\C/C=C\C/C=C\C/C=C\CCCCCC(=O)NCCc1ccc(O)c(O)c1 | i | nt | i | i
CN1CCN(c2cc(-c3ccccc3Cl)ncn2)CC1 | i | nt | nt | nt
CCOc1ccccc1NC(=O)CN(Cc1ccccc1)S(C)(=O)=O | i | -94.2 | i | i
Cn1cc(-c2nc3cnc(Oc4ccccc4)nc3n(C)c2=O)c2ccccc21 | i | nt | nt | nt
COC(=O)c1ccc(CSc2nc3ccccc3c(=O)n2-c2ccccc2)o1 | 25µM | i | i | i
CC1CCN(C(=O)Cn2cc(C(=O)C3CC3)c3ccccc32)CC1 | i | -103 | i | i
O=c1c(Cc2c(F)cccc2Cl)c(O)ccn1Cc1ccc2c(c1)OCO2 | 7.9µM | nt | i | nt
Cn1cccc1CC(=O)NNC(=S)Nc1ccc(Cl)cc1 | ? | i | i | i
SMILES | ALDH1A1 block | PNC inhibitor | KDM4E inh | HPGD inh
Cc1cc(C(=O)Nc2sc(C)c(C)c2C#N)no1 | 13µM | ? | i | i
CCOC(=O)c1csc(NC(=O)CSc2nnnn2-c2ccc3c(c2)OCCO3)n1 | i | -88 | i | i
Cc1cc(O)c(C=O)c2c1C(=O)Oc1c(COC(=O)/C=C/C(=O)O)c(O)c(C(=O)O)c(C)c1O2 | 4.5µM | nt | ? | 1.4µM
CC(C)Cc1nc2ccc(N)cc2[nH]1 | i | nt | 35µM | nt
CCOC(=O)c1c(NC(=O)C2=C(C)NC(=S)NC2c2ccc(C)cc2)sc(C)c1C (centres undefined) | ? | i | i | ?
CC(NC(=O)C1CCCN(S(=O)(=O)c2cnc[nH]2)C1)c1ccccc1 (centres undefined) | i | -81 | i | i
COc1ccc(S(=O)(=O)N(C)c2ccc(C(=O)N3CCC(C(N)=O)CC3)cc2)cc1OC | i | nt | i | nt
COc1ccc(-c2cc(=O)c3cc(OC)ccc3o2)cc1 | ? | nt | 0.71µM | ?
CCC(C(=O)NCc1ccccc1OC)c1ccccc1 (centres undefined) | i | nt | i | nt
Cc1cccc(NC2SC(=O)NC2=O)c1 (centres undefined) | i | nt | i | nt
O=C(CN1CCc2ccccc21)Nc1ccc2c(c1)OCO2 | 13µM | i | i | i
CN1CCN(C(=S)C(=O)Nc2ccc(Br)cc2)CC1 | 7.9µM | nt | ? | nt
O=C(O)CSc1nnnn1-c1ccccc1 | i | ? | i | i
CCCOc1nc(N)c(C#N)c(-c2ccccc2F)c1C#N | 1µM | i | i | i
COc1ccc(-n2c(SCC(=O)N3CCCCC3C)nnc2-c2cccnc2)cc1 (centres undefined) | 10µM | i | ? | 20µM
CC1CCN(C2CC(=O)N(c3ccccc3)C2=O)CC1 (centres undefined) | 28µM | nt | i | nt
Cc1cc(C)c(Nc2cc(S(=O)(=O)O)c(N)c3c2C(=O)c2ccccc2C3=O)c(C)c1 | 25µM | i | i | ?
CC(c1ccccc1)C1CC(=O)N(c2cc(Cl)ccn2)C1=O (centres undefined) | nt | nt | i | nt
O=C(c1ccco1)N1CCN(C(=O)c2cc(-c3ccccn3)nc3ccccc23)CC1 | 3.5µM | i | i | i
Cc1cc(-c2n[nH]c(=S)n2Cc2ccccc2)cs1 | ? | i | ? | ?
COc1ccc(N(C)C(=O)CCS(=O)(=O)c2cccc3nonc23)c(OC)c1 | 13µM | i | i | i
Cc1ccc(NC(=O)C(c2ccccc2)N(C)C)cc1Cl (centres undefined) | 1.4µM | nt | i | nt
N#CC1=C(N)SC(N)=C(C#N)C1c1c(Cl)cccc1Cl | 22.4µM | ? | ? | ?
CCCC(=O)Nc1ccc(S(=O)(=O)N2CCCC2)cc1 | i | i | i | i
O=C(O)c1cc(C(=O)O)nc(C(=O)O)c1 | i[13.5 µM] | nt | nt | i
SMILES | ALDH1A1 block | PNC inhibitor | KDM4E inh | HPGD inh
Cc1ccccc1-c1nc2sc3c(c2c(=O)n1N)CCCC3 | ? | ? | i | 25µM
CC(Nc1c([N+](=O)[O-])c(=O)oc2ccccc12)C(Cl)c1ccccc1 (centres undefined) | ? | i | i | i
O=C(Nc1nc(-c2ccccc2)cs1)c1ccc(N2CCOCC2)c([N+](=O)[O-])c1 | i | i | i | i
COc1ccc(CSc2nncn2C)cc1[N+](=O)[O-] | 20µM | i | i | i
CCOC(=O)c1sc(=S)n(C)c1NC(=O)c1cccc(Br)c1 | nt | nt | i | nt
CCOc1ccc(CN(C)CC(=O)Nc2ccc([N+](=O)[O-])cc2Cl)cc1 | i | i | i | i
O=[N+]([O-])c1cc2c(cc1/C=N/n1c(-c3ccccn3)n[nH]c1=S)OCO2 | 28µM | ? | i | ?
O=C(CCl)N=c1sccn1Cc1ccccc1Cl | nt | nt | i | nt
C=C(C)C(O)/C=C/CCCCCCC (centres undefined) | i[13.5 µM] | nt | nt | nt
Cc1noc(C)c1C(=O)N1CCC[C@@]2(CCN(Cc3cc(C(F)(F)F)cc(C(F)(F)F)c3)C2)C1 | i | nt | nt | i
CC(=O)Nc1ccc(S(=O)(=O)Nc2nc3ccccc3nc2N2CCCC2)cc1 | 11µM | i | i | i
Cc1ccc(S(=O)(=O)N2CCOCC2)cc1C(=O)OCC(=O)NC1CCS(=O)(=O)C1 (centres undefined) | i | i | i | i
Cc1cccc(C)c1-n1c(C)cc(/C=N/NC(=O)CSc2ncccn2)c1C | 10µM | i | i | i
Cc1ccc(Nc2c([N+](=O)[O-])c(=O)oc3ccccc23)cc1 | ? | nt | i | nt
CCS(=O)(=O)c1nc(S(=O)(=O)c2ccc(Cl)cc2)c(NCc2ccccn2)s1 | 13µM | nt | i | nt
NC(=O)N/N=C/C=C/c1ccc(F)cc1 | i | nt | i | nt
CCOC(=O)c1ccc(NC(=O)Cn2c(-c3nonc3N)nc3ccccc32)cc1 | i | nt | i | nt
COC(=O)c1ccc(Sc2ccccc2NS(=O)(=O)c2ccc(NC(C)=O)cc2)nc1 | 11µM | ? | i | i
Cc1ccc(-n2c([C@@H]3C[C@H]3c3ccccc3)n[nH]c2=S)cc1 | ? | i | i | ?
COc1cc(NC(=O)c2ccc([N+](=O)[O-])cc2)ccc1NC(=O)C(C)C | i | nt | i | nt
Cc1ccc(NC(=O)c2ccc(Cl)c(N3C(=O)C=CC3=O)c2)cc1 | 3.2µM | i | i | 3.5µM
CCN=c1scc(-c2ccc3c(c2)NC(=O)CO3)n1N=C1CCCC1 | ? | i | i | 15.8µM

High-throughput results: PubChem, National Center for Advancing Translational Sciences (NCATS)
